The whole screen tested about 1,100 compounds, of which about 390 (35%) were called active. Not shown: some 30% with an inconclusive outcome. The call rests on the fitted dose curve; in most records, active means well fitted inhibition curve with a large enough effect; inconclusive means small, poorly fitted or top-dose-only effect; inactive means flat fitted curve, though single readings scatter. This is one part of the list.
What follows are compounds tested against Luciferin 4-monooxygenase (Photinus pyralis) (UniProt P08659) (assay: qHTS of Nrf2 Activators: Hit Validation in Secondary FLuc Assay). Details: firefly luciferase inhibition counter-screen, luminescence; series mostly up to 57.5 µM.
In short: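 Counter-screen on purified firefly luciferase with ATP and D-luciferin at Km concentrations; compounds flagged if they inhibit the enzyme, indicating possible reporter stabilization rather than ARE activation.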
Further: nearly all actives have a fitted effect of over 65% in size.
Potency means the concentration at half of the fitted maximal effect.

| Compound | Potency |
| --- | --- |
| O=C1C(=Cc2ccccc2Cl)CCc2ccccc21 | 169 nM (active) |
| CCC/C(=N\NC(=O)c1ccco1)c1ccc(Cl)s1 | inactive |
| O=C(N/N=C/C(Br)=C/c1ccccc1)c1ccc([N+](=O)[O-])cc1 | inactive |
| Clc1cccc(Cc2c(-c3ccco3)nc3c4ccccc4ccn23)c1 | 1900 nM (active) |
| Nc1ccccc1C=C1Cc2ccccc2C1=O | 426 nM (active) |
| COc1c(C(=O)Nc2nnc(C3CC3)s2)csc1Cl | 7570 nM (active) |
| FC(F)(F)c1ccccc1Cc1c(-c2ccccc2)nc2c3ccccc3ccn12 | 5360 nM (active) |
| Cc1ccccc1/C=C1\C(=O)Nc2ccc(F)cc21 | inactive |
| COc1ccc(N(CCCN2C(=O)c3cccc4cccc(c34)C2=O)C(=O)c2cccc(OC)c2)cc1 | inactive |
| O=[N+]([O-])c1ccc(Cl)cc1C=NNc1ccccn1 | inactive |
| COc1ccc(Cc2c(-c3ccccc3)nc3c4ccccc4ccn23)c(C)c1 | 3010 nM (active) |
| COC(=O)c1sccc1NC(=O)c1cccc(Cl)c1 | inactive |
| COCCN(C(=O)COC(=O)/C=C/c1ccccc1Cl)c1c(N)n(Cc2ccccc2)c(=O)[nH]c1=O | inactive |
| O=C(N/N=C/C=C/c1ccco1)c1cccc([N+](=O)[O-])c1 | inactive |
| O=C(CSc1nccc(-c2cccs2)n1)Nc1cccc(Cl)c1 | inactive |
| COC(=O)c1c(NC(=O)c2ccccc2)sc(C(N)=O)c1C | inactive |
| [O-][n+]1onc2c1CCc1c-2nn(-c2ccccc2Cl)[n+]1[O-] | inactive |
| CS/C(=C\C(=O)c1ccco1)Nc1ccccc1Cl | 2690 nM (active) |
| COc1ccc([N+](=O)[O-])cc1NC(=O)c1ccco1 | inactive |
| Cc1ccc(-n2nc3c([n+]2[O-])CCc2c-3no[n+]2[O-])cc1 | inactive |
| COc1ccc(Sc2cnn(-c3ccccc3)c(=O)c2Cl)cc1 | inactive |
| Fc1ccc2cc(-c3ccsc3)ncc2c1 | 1690 nM (active) |
| O=C(NCC1CCCO1)c1ccc([N+](=O)[O-])o1 (stereo unspecified) | inactive |
| COc1ccc(OC)c(/C=C(\C#N)c2nc(-c3ccc(F)cc3)cs2)c1 | inactive |

| Compound | Potency |
| --- | --- |
| Fc1cccc(Cc2c(-c3ccco3)nc3c4ccccc4ccn23)c1 | 379 nM (active) |
| O=C(NCc1ccco1)c1n[nH]c(=O)c2ccccc12 | inactive |
| CC(=O)Nc1ccc(S(=O)(=O)c2ccnc3cc(Cl)ccc23)cc1 | inactive |
| CSc1ccc(-c2cc(=O)c3ccccc3o2)cc1 | 1200 nM (active) |
| CSc1nsc(SC)c1C(=O)Nc1ccc(C)cc1 | inactive |
| O=c1cc(-c2ccccc2)oc2ccc(Cl)cc12 | 849 nM (active) |
| O=C(NNC(=O)c1nc(Cl)ccc1Cl)c1ccc(F)cc1 | inactive |
| c1ccc(Cc2c(-c3ccco3)nc3c4ccccc4ccn23)cc1 | 601 nM (active) |
| O=C(Nc1cccc([N+](=O)[O-])c1)Nc1cccs1 | 10700 nM (active) |
| Cc1ccc(Cc2c(-c3ccco3)nc3c4ccccc4ccn23)cc1 | 239 nM (active) |
| CCOC(=O)c1c(NC(=O)/C=C/c2ccc(C)o2)sc(C)c1C | 13500 nM (active) |
| O=[N+]([O-])c1ccccc1C=NNc1ccccc1 | 2690 nM (active) |
| N#Cc1cccn1-c1nccc(-c2cccs2)n1 | 12000 nM (active) |
| Cc1cc(C)cc(NC(=O)Nc2cccs2)c1 | 2390 nM (active) |
| COc1ccc(OC)c(NC(=O)C(C#N)=Cc2ccco2)c1 | 9530 nM (active) |
| O=C1C=C(Nc2cccc(Cl)c2)CC(c2ccco2)C1 (stereo unspecified) | inactive |
| Brc1ccccc1C1N=C(c2ccccc2)NO1 (stereo unspecified) | 1350 nM (active) |
| Cc1ccc([N+](=O)[O-])cc1NC(=O)c1ccccc1 | inactive |
| O=[N+]([O-])c1ccccc1/C=N/Nc1nccnc1Cl | 13500 nM (active) |
| COc1ccc2[nH]c3c(NCc4ccco4)ncnc3c2c1 | 4780 nM (active) |
| O=C(Nc1cccc([N+](=O)[O-])c1)c1[nH]ncc1Cl | 9530 nM (active) |
| CCOC(=O)N1CCc2c(sc3c2C(=O)NC(c2ccccc2)N3)C1 (stereo unspecified) | 6750 nM (active) |
| O=C(N/N=C/c1cn[nH]c1-c1ccccc1)c1ccco1 | inactive |
| COC(CN(C(=O)CCl)C(C(=O)NC1CCCCC1)c1ccccc1C)OC (stereo unspecified) | inactive |

| Compound | Potency |
| --- | --- |
| O=C1C(=Cc2cccc(Cl)c2)Cc2ccccc21 | 1070 nM (active) |
| Clc1ccsc1-c1csc(-c2cccnc2)n1 | 3380 nM (active) |
| Clc1cccc(Cc2c(-c3ccccc3)nc3c4ccccc4ccn23)c1 | 6010 nM (active) |
| CC1(O)c2ccccc2C(=O)N1CCc1ccccc1F (stereo unspecified) | 6750 nM (active) |
| Cc1sc2c(c1C)C(=O)NC(c1ccccc1F)N2 (stereo unspecified) | 2390 nM (active) |
| Cc1c(CN(C)C)c2c(n1C)C(=O)c1ccc(Br)cc1-2 | inactive |
| Cc1sc2ncnc(SCc3ccco3)c2c1C | inactive |
| Cc1ccc(S(=O)(=O)c2nc(S(C)(=O)=O)sc2N2CCCCC2C)cc1 (stereo unspecified) | inactive |
| Cc1cccn2c(=O)c(C=NCCO)c(NCc3ccco3)nc12 | inactive |
| Cc1noc(C)c1-c1ccc2ncnc(NCC3CCCCN3C)c2c1 (stereo unspecified) | inactive |
| O=C(c1ccc(S(=O)(=O)Cc2ccccc2Cl)c([N+](=O)[O-])c1)N1CCOCC1 | inactive |
| CCN(CC)c1ccc2c(c1)oc(=O)c1c(Cl)cc(=O)oc12 | 6010 nM (active) |
| Brc1cc(Br)c2nc(-c3cccs3)ccc2c1 | 3010 nM (active) |
| O=C1C(=Cc2cccc(F)c2)Cc2ccccc21 | 1510 nM (active) |
| O=C(CCCc1ccccc1)Nc1cccc([N+](=O)[O-])c1 | 7570 nM (active) |
| Cc1sc2ncnc(NCc3ccco3)c2c1C | inactive |
| CN(Cc1ccccc1)C(=O)c1ccc([N+](=O)[O-])o1 | inactive |
| O=C(/C=C/c1ccccc1Cl)Nc1nc(-c2cccs2)ns1 | 1690 nM (active) |
| COc1ccccc1Cc1c(-c2ccco2)nc2c3ccccc3ccn12 | 301 nM (active) |
| CCN1CCN(c2sc(S(C)(=O)=O)nc2S(=O)(=O)c2ccc(Cl)cc2)CC1 | inactive |
| COc1ccc(C(C#N)=C2C=CC(=NO)C=C2)cc1 | 8490 nM (active) |
| CCOc1cc2ccccc2cc1C(=O)Nc1ccccn1 | 5360 nM (active) |
| c1ccc(-c2nc3c4ccccc4ccn3c2Cc2ccsc2)cc1 | 1510 nM (active) |

Source: PubChem BioAssay AID651597 (National Center for Advancing Translational Sciences (NCATS), 2012)
